SW480 rereplic – inducers of DNA re-replication in SW480 colon cancer cells. SW480 DNA re-replication, Hoechst DNA content imaging, 48 h. Potency, µM (top dose mostly 46.1 µM), usual class: activators. 1.8% of 340,000 active; further: nearly all actives have a fitted effect of over 55% in size
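Readout is total intensity of Hoechst-stained nuclei, excited at 405 nm and collected at 500-530 nm. Compound treatment lasted 48 hr at 37 C in 5% CO2 before staining.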
KB-V1 cytotox – kills drug-selected multidrug resistant KB-V1 cells; KB-V1 MDR cells viability, CellTiter-Glo, 72 h; Potency, µM (top dose mostly 46.1 µM), most hits filed as cytotoxic; 3.4% of 400,000 active; AID 1347076; further: nearly all actives have a fitted effect of over 60% in size
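Potencies derive from concentration-effect curves fitted to normalized luminescence (CellTiter-Glo) of KB-V1 cells treated for 72 h at 37 degrees C in phenol-red-free DMEM containing 10% FBS.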
KB-3-1 cytotox – KB-3-1 parental cell cytotoxicity. 1.4% of 400,000 active. KB-3-1 viability, CellTiter-Glo ATP luminescence, 72 h. Potency, µM (titrated, usually from 46.1 µM), most hits filed as cytotoxic; further: nearly all actives have a fitted effect of over 60% in size
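Multi-concentration cytotoxicity screen in KB-3-1 cells grown in DMEM lacking phenol red with 10% FBS. After 72 h at 37 °C with compound, ATP-dependent luminescence was recorded.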
MCF10A rerep – DNA re-replication induction in MCF 10a cells; MCF 10A DNA re-replication, Hoechst nuclear intensity, 48 h; Potency, µM (highest dose often 46.1 µM), actives largely listed as activators; 2.9% of 350,000 active; AID 624296; further: nearly all actives have a fitted effect of over 50% in size
ELG1 repair inh – inhibitors of ELG1-dependent DNA repair in HEK293T cells; HEK293T ELG1-luciferase reporter, luminescence, 16 h; DNA damage induced by 5-fluorouridine; Potency, µM (doses to about 46.1 µM), actives largely listed as inhibitors; AID 504467; 2.3% of 330,000 active; further: nearly all actives have a fitted effect of over 55% in size
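In this reporter screen, reduction of luminescence relative to DMSO vehicle indicated activity. Compounds and 5-fluorouridine were added together to 2,000 cells per well, incubated for 16 hr at 37 °C, then developed with ONE-Glo.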
Each line names hits and unclear results; the compound was inactive in the other large screens. An excerpt weighted towards active compounds, which were near 8.1% of everything screened. The call rests on the fitted dose curve; in most records, active means well fitted curve in the direction sought with a large enough effect; inconclusive means small, poorly fitted or top-dose-only effect, or another doubt; inactive means no such curve, though single readings can be large; an effect the other way counts as inactive or inconclusive.

CCOC(=O)N1CCc2c(sc(NC(=O)c3ccc(S(=O)(=O)N4CCCC4)cc3)c2C#N)C1	MCF10A rerep inconclusive, ELG1 repair inh 16µM
CSCC[C@H](NC(=O)c1cc2c([nH]c3ccccc32)c(-c2ccccc2)n1)C(=O)O	SW480 rereplic 23µM
Cc1ccc(NC(=O)COCc2cc(-c3cccs3)on2)cc1Cl	none (no result: SW480 rereplic, MCF10A rerep, ELG1 repair inh)
CCCCCN(C(=O)CCC(=O)OCc1ccc(C(C)(C)C)cc1)c1c(N)n(CCCC)c(=O)[nH]c1=O	MCF10A rerep 21µM
O=C(Nc1ccncc1)C1CCCN(S(=O)(=O)c2cccc3cccnc23)C1 (configuration not stated)	SW480 rereplic 2.06µM, KB-3-1 cytotox inconclusive, MCF10A rerep 9.2µM, ELG1 repair inh inconclusive
O=C(CSc1ncnc2c1nnn2-c1ccc(F)cc1)NCc1ccco1	MCF10A rerep inconclusive, ELG1 repair inh inconclusive
Cc1cccc(N2CCN(C(=O)c3csc4ccccc34)CC2C)c1 (configuration not stated)	KB-V1 cytotox 15µM, KB-3-1 cytotox inconclusive, MCF10A rerep inconclusive, ELG1 repair inh inconclusive (no result: SW480 rereplic)
O=C(CSc1nc2c([nH]c3ccccc32)c(=O)n1-c1cccc(Cl)c1)N1CCc2ccccc21	none (no result: SW480 rereplic, MCF10A rerep, ELG1 repair inh)
COc1cc2c(cc1OC)CN(C(=O)c1cccc(S(=O)(=O)N3CCc4ccccc43)c1)CC2	KB-V1 cytotox 20.6µM, MCF10A rerep inconclusive, ELG1 repair inh inconclusive
Cc1ccc(NC(=O)CSc2nc3ccc(Nc4nc(N5CCOCC5)nc(N5CCOCC5)n4)cc3s2)cc1	SW480 rereplic inconclusive, KB-V1 cytotox inconclusive, KB-3-1 cytotox inconclusive, MCF10A rerep 5.8µM, ELG1 repair inh inconclusive
COc1ccc(C(=O)Nn2c(SCC(=O)N3CCC(C)CC3)nc3ccccc3c2=O)cc1	KB-V1 cytotox 5.2µM, ELG1 repair inh inconclusive
COc1cccc(C2=NOC(C(=O)Nc3cccc(C(C)=O)c3)C2)c1OC (configuration not stated)	ELG1 repair inh inconclusive
O=C(Cc1cccnc1)N[C@@H]1CC[C@H](CCn2cc(Cc3ccccc3)nn2)O[C@@H]1CO	none (no result: SW480 rereplic, MCF10A rerep, ELG1 repair inh)
N#C/C(C(=O)NCc1ccco1)=C1/SC=C(c2ccccc2)N1c1ccccc1	SW480 rereplic 29µM, MCF10A rerep inconclusive
CCCCn1c(CN(C)Cc2ccccc2)nc2c1c(=O)n(C)c(=O)n2C	KB-V1 cytotox 2.31µM, KB-3-1 cytotox inconclusive, ELG1 repair inh inconclusive
O=c1c2ccc(Cl)cc2nc(-c2ccc([N+](=O)[O-])cc2)n1O	KB-V1 cytotox inconclusive, KB-3-1 cytotox inconclusive, ELG1 repair inh 9.2µM
FC(F)(F)c1ccc(/C=N/NC(=S)NC2CCCCC2)cc1	MCF10A rerep 18µM
Cc1nn(-c2ccccc2)c2nc(N)c(C#N)c(-c3ccc(F)cc3)c12	MCF10A rerep 16µM, ELG1 repair inh inconclusive
Cc1ccc(Cl)cc1N1CCN(C(=O)c2ccc(CS(=O)(=O)c3ccc(Br)cc3)o2)CC1	KB-3-1 cytotox inconclusive (no result: SW480 rereplic, MCF10A rerep, ELG1 repair inh)
CCc1nc(NCCC(C)C)c(C#N)c2c1CCCC2	none
Cc1ccc2nc(CS)[nH]c2c1	none (no result: SW480 rereplic, MCF10A rerep, ELG1 repair inh)
O=C(COC(=O)C1CC1)NCCc1ccc(Cl)cc1	SW480 rereplic 3.7µM
Cc1nc(NCCc2cnc[nH]2)c2oc3ccccc3c2n1	KB-V1 cytotox inconclusive
Cc1ccc(CNc2nc(-c3cccnc3)nc3ccccc23)cc1	ELG1 repair inh inconclusive
CCN(CC)C(=O)c1[nH]cnc1C(=O)NCc1ccccc1	ELG1 repair inh inconclusive
Cc1ccc(-c2nnc3n2N=C(c2ccccc2)CS3)cc1	none
CC(C)(C)c1ccc(C(=O)Cn2cnnc2C#N)cc1	SW480 rereplic inconclusive
CCN(CC)S(=O)(=O)c1cccc(NC(=O)c2ccc(Br)cc2)c1	KB-V1 cytotox 6.5µM, ELG1 repair inh inconclusive
CCCn1c(N)cc(=O)n(CCC)c1=O	MCF10A rerep inconclusive
O=C(c1cc([N+](=O)[O-])ccc1N1CCCCC1)N1CCc2ccccc21	SW480 rereplic 6.51µM, KB-V1 cytotox 5.8µM, KB-3-1 cytotox 5.8µM, MCF10A rerep 3.66µM, ELG1 repair inh inconclusive
O=C(C[N+]12CN3CN(CN(C3)C1)C2)c1ccc(Br)cc1	none (no result: SW480 rereplic, MCF10A rerep, ELG1 repair inh)
Clc1ccc(-n2nnnc2-c2cnc3ccccc3c2-c2ccccc2)cc1	KB-V1 cytotox 16µM, ELG1 repair inh inconclusive
CC(O)(c1ccc(F)c(F)c1)c1nc(-c2cccc3cccnc23)cs1 (configuration not stated)	none (no result: SW480 rereplic, MCF10A rerep, ELG1 repair inh)
CN(Cc1ccccc1)C(=O)c1cccnc1	none
O=C(CS(=O)(=O)c1cn(Cc2cccc(F)c2)c2ccccc12)N1CCOCC1	KB-V1 cytotox 23µM
O=C(O)/C=C/c1ccc([N+](=O)[O-])o1	SW480 rereplic inconclusive, MCF10A rerep inconclusive, ELG1 repair inh inconclusive
COc1cc(-c2nc(-c3ccc(NC(=O)c4ccc(Br)o4)cc3)no2)cc(OC)c1OC	KB-V1 cytotox inconclusive, MCF10A rerep 5.2µM, ELG1 repair inh 10µM
CCOc1cc(/C=C2\C(=O)N(CCc3ccc(OC)c(OC)c3)C(C)=C2C(=O)OC)ccc1O	SW480 rereplic inconclusive, ELG1 repair inh 1.6µM
COc1c2ccccc2nc2ccccc12	SW480 rereplic 23.1µM, MCF10A rerep inconclusive
COc1ccc(NC(=O)C2COc3ccccc3O2)cc1S(=O)(=O)N1CCOCC1 (configuration not stated)	KB-V1 cytotox 13µM
C=CCn1c(Cc2cccs2)nnc1SCC(=O)c1ccc(F)cc1	SW480 rereplic inconclusive, MCF10A rerep inconclusive
Cc1nn(-c2ccccc2)c2c1cc1c(=O)n(C)c(=O)nc-1n2-c1cccc(Cl)c1	none (no result: SW480 rereplic, MCF10A rerep, ELG1 repair inh)
COC(=O)c1c(NC(=O)c2ccc(N(C)S(=O)(=O)c3ccc(C)cc3)cc2)sc2c1CCCC2	SW480 rereplic inconclusive, MCF10A rerep 5.8µM
CCOC(=O)C1=C(O)C(=O)NC(c2ccccc2)=C(OC2CCCCC2)C1	KB-V1 cytotox 15µM, KB-3-1 cytotox inconclusive
CN(CC(=O)Nc1cccc(F)c1)C(=O)CN1C(=O)C2CC=CCC2C1=O (configuration not stated)	none
COc1ccc(NC(=O)/C=C/c2ccc(S(=O)(=O)N3CCOCC3)cc2)cc1	KB-V1 cytotox inconclusive
CC(C)C[C@H](NC(=O)/C=C/[C@H]1O[C@@H](n2ccc(=O)[nH]c2=O)[C@H](O)[C@@H]1O)C(=O)O	none (no result: SW480 rereplic, MCF10A rerep, ELG1 repair inh)
N#C/C=C/C(=C\Nc1ccc(Cl)cc1)S(=O)(=O)c1ccccc1	MCF10A rerep inconclusive
O=C(NCc1ccccc1)c1noc2c1CCCCC2	SW480 rereplic inconclusive, KB-V1 cytotox 21µM, MCF10A rerep inconclusive, ELG1 repair inh inconclusive
COc1cccc(CNc2nc(NCc3ccccc3)nc3ccsc23)c1	KB-V1 cytotox 9.2µM, KB-3-1 cytotox inconclusive (no result: SW480 rereplic, MCF10A rerep, ELG1 repair inh)
CCOCCc1nnc(NC(=O)C(=O)c2cc(C)n(-c3ccc(C)c(C)c3)c2C)s1	none (no result: SW480 rereplic, MCF10A rerep, ELG1 repair inh)
Cc1cccc(NC(=O)c2cc(-c3ccccn3)nc3ccccc23)c1C	KB-V1 cytotox 10.3µM, KB-3-1 cytotox inconclusive, MCF10A rerep inconclusive, ELG1 repair inh inconclusive
